Measured values as given in article PMC6792352, “Limited Chemical Structural Diversity Found to Modulate Thyroid Hormone Receptor in the Tox21 Chemical Library” (Environmental Health Perspectives, 2019).
Where a name gives a salt, the structure may show the parent alone.

test system: thyroid hormone receptor (endogenous TRα and TRβ); parameters: species or system GH3-TRE-Luc (rat pituitary); GH3-TRE-Luc luciferase reporter, antagonist mode against 1 nM T3, loss of signal, qHTS; details: antagonist mode, 1 nM T3, no GH3 cytotoxicity hit, read-out: Average AC50 (uM) GH3-TRE-Antag

| SMILES | AC50 [µM] |
| --- | --- |
| C=C(Cl)CSC(=S)N(CC)CC [Sulfallate] | 86.5 |
| CN(C)c1ccc(C(c2ccccc2)c2ccc(N(C)C)cc2)cc1 [Leucomalachite green] | 20.8 |
| CCCCSP(=O)(SCCCC)SCCCC [Tribufos] | 50.4 |
| CCCCCCCCCCCCBr [1-Bromododecane] | 93.3 |
| Nc1ccc(N=Nc2ccc(-c3ccc(N=Nc4c(S(=O)(=O)O)cc5cc(S(=O)(=O)O)c(N=Nc6ccccc6)c(O)c5c4N)cc3)cc2)c(N)c1 [C.I. Direct Black 38] | 14 |
| CCOP(=S)(OCC)SCSP(=S)(OCC)OCC [Ethion] | 71.9 |
| COP(=S)(OC)SCN1C(=O)c2ccccc2C1=O [Phosmet] | > 50 |
| CCCSP(=S)(OCC)Oc1ccc(Cl)cc1Cl (stereo not shown) [Prothiofos] | 86.7 |
| CCCCC(CC)COP(=O)(Oc1ccccc1)Oc1ccccc1 (stereo not shown) [2-Ethylhexyl diphenyl phosphate] | 48.3 |
| COP(=S)(OC)Oc1nc(Cl)c(Cl)cc1Cl [Chlorpyrifos-methyl] | 78.8 |
| CCOP(=S)(OCC)Oc1cnc2ccccc2n1 [Quinalphos] | 55.1 |
| C[C@@H]1[C@H]2Cc3ccc(O)cc3[C@]1(C)CCN2C [(-)-Metazocine fumarate (1:1)] | 50.6 |
| COP(=O)(OC)OC(=CCl)c1cc(Cl)c(Cl)cc1Cl [Tetrachlorovinphos] | 27.1 |
| CCOP(=O)(OCC)O/C(=C\Cl)c1ccc(Cl)cc1Cl [Chlorfenvinphos] | > 50 |
| CCCSP(=O)(OCC)Oc1ccc(Br)cc1Cl (stereo not shown) [Profenofos] | > 50 |
| Clc1cccc(N2CCNCC2)c1 [1-(3-Chlorophenyl)piperazine] | 20 |

| SMILES | AC50 [µM] |
| --- | --- |
| CCOc1ccc2c3c1O[C@H]1[C@@H](O)C=C[C@H]4[C@@H](C2)N(C)CC[C@@]341 [Ethylmorphine] | 44.9 |
| N#CSCc1ccccc1 [Benzyl thiocyanate] | 56.4 |
| COC1=CC=C2[C@H]3Cc4ccc(OC)c5c4[C@@]2(CCN3C)[C@H]1O5 [Thebaine] | > 20 |
| Oc1c(Br)cc(Br)cc1Br [2,4,6-Tribromophenol] | > 50 |
| C[C@]12CCC(=O)C[C@@H]1CC[C@@H]1[C@@H]2CC[C@]2(C)[C@@H](O)CC[C@@H]12 [5alpha-Dihydrotestosterone] | 27.8 |
| CC(C)CC(N(C)C)C1(c2ccc(Cl)cc2)CCC1 (stereo not shown) [Sibutramine hydrochloride] | 29.8 |
| CCC(N)Cc1c[nH]c2ccccc12 (stereo not shown) [Etryptamine acetate] | 43.6 |
| CNC(=O)O/N=C(\SC)C(=O)N(C)C [Oxamyl] | > 90 |
| COC(=O)c1c(C(F)F)nc(C(F)(F)F)c(C2=NCCS2)c1CC(C)C [Thiazopyr] | > 90 |
| Oc1ccc(Cl)c(Cl)c1Cl [2,3,4-Trichlorophenol] | 87.3 |
| COP(=S)(OC)Oc1ccc(Sc2ccc(OP(=S)(OC)OC)cc2)cc1 [Temephos] | > 50 |
| O=P(Oc1ccccc1)(Oc1ccccc1)Oc1ccccc1 [Triphenyl phosphate] | > 90 |
| c1ccc2c(c1)sc1ccccc12 [Dibenzothiophene] | 33.4 |
| COP(=S)(OC)Oc1cc(Cl)c(Br)cc1Cl [Bromofos] | 65.8 |
| COP(=S)(OC)Oc1ccc(S(=O)(=O)N(C)C)cc1 [Famphur] | > 50 |

same assay, conditions: read-out: Average AC50 (uM) GH3-TRE-Antag; 24 h; antagonist

| SMILES | AC50 [µM] |
| --- | --- |
| CSCCCN=C=S [3-(Methylthio)propyl isothiocyanate] | > 90 |
| O=c1oc2ccccc2c(O)c1C(CC(O)c1ccc(-c2ccc(Br)cc2)cc1)c1ccccc1 (stereo not shown) [Bromadiolone] | 44.3 |
| CCc1cc(OC)c(C[C@@H](C)N)cc1OC [(-)-2,5-Dimethoxy-4-ethylamphetamine hydrochloride] | 71.2 |
| CN1C(=O)CN=C(c2ccccc2)c2cc(Cl)ccc21 [Diazepam] | 49.5 |
| O=C1CN=C(c2ccccc2)c2cc(Cl)ccc2N1 [Desmethyldiazepam] | 22.9 |
| C[C@]12CC[C@H]3[C@@H](CCC4=CC(=O)CC[C@@H]43)[C@@H]1CC[C@@H]2O [Nandrolone] | 32.5 |
| CC[C@]1(O)CC[C@H]2[C@@H]3CCC4=CCCC[C@@H]4[C@H]3CC[C@@]21C [Ethylestrenol] | 7.8 |
| CN(C)CCc1c[nH]c2cccc(O)c12 [Psilocin] | 91 |
| CN1C(=O)C(O)N=C(c2ccccc2)c2cc(Cl)ccc21 (stereo not shown) [Temazepam] | > 50 |
